EPAC1 ag: qHTS for Agonist of cAMP-regulated guanine nucleotide exchange factor 3 (EPAC1): primary screen; Rap guanine nucleotide exchange factor 3 (Homo sapiens), O95398; EPAC1 agonist qHTS, biochemical assay; response scale: 100% = response to 6.5 mM cAMP; Potency, µM (series often up to 154 µM), inactives show at the highest dose activation, most hits filed as activators; actives 0.073% (n = 360,000); also: nearly all actives have a fitted effect of over 60% in size
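Nucleotide exchange assay: 100 nM EPAC1 with 250 nM Rap1B loaded with BODIPY-GDP and 50 uM GDP, room temperature. Fluorescence (480/540 nm) read every 5 min for 30 min; signal change normalized to 6.5 mM cAMP as full agonist.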
EPAC2 ag: qHTS for Agonist of cAMP-regulated guanine nucleotide exchange factor 4 (EPAC2): primary screen; EPAC2 activation, biochemical qHTS; response scale: 100% = 6.5 mM cAMP response; AID 720711, 2013; Potency, µM (series often up to 154 µM), without a hit: at the highest dose activation, most hits filed as activators; actives 0.079% (n = 360,000); also: nearly all actives have a fitted effect of over 50% in size
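In this primary screen, activation is scored as increased exchange of BODIPY-GDP from Rap1B by 100 nM EPAC2, with 50 uM GDP as competitor. Signal is normalized to the 6.5 mM cAMP agonist control.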
EPAC2 antag: qHTS for Antagonist of cAMP-regulated guanine nucleotide exchange factor 2 (EPAC2): primary screen; Rap guanine nucleotide exchange factor 4 (Homo sapiens), Q8WZA2; EPAC2 GEF exchange of Rap1B-BODIPY-GDP, fluorescence; Potency, µM (top dose mostly 114 µM), for the others: at the top dose activity, negative = inhibition, most hits filed as inhibitors; actives 0.18% (n = 360,000); AID 720708, 2013; also: % is scaled to controls: 0 for no effect and ±100 for the full control effect; nearly all actives have a fitted effect of over 45% in size
VDR inh: Inhibitors of the vitamin D receptor (VDR): qHTS; Vitamin D3 receptor (Homo sapiens), P11473; AID 504847, 2011; Potency, µM, without a hit: max response, negative = inhibition, hits mostly inhibitors; VDR-SRC2-3 peptide fluorescence polarization, 2 h; actives 0.93% (n = 400,000); also: % is scaled to controls: 0 for no effect and ±100 for the full control effect
Target sequence (P11473 whole entry, looked up): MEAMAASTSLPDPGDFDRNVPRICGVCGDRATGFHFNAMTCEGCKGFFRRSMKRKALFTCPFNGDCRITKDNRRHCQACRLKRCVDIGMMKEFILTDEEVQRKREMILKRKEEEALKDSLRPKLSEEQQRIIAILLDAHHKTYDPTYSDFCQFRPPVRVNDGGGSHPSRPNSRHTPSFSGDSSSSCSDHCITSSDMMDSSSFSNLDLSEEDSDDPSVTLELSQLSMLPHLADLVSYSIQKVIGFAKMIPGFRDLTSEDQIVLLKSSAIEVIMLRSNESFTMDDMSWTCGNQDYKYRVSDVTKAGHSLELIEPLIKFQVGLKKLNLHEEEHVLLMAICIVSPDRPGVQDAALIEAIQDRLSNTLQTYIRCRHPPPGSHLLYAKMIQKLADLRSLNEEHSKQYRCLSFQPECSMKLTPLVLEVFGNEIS
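Measured by FP: displacement of SRC2-3 coactivator peptide from VDR by library compounds, following a two-hour ambient incubation.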
EPAC1 antagonist: qHTS for Antagonist of cAMP-regulated guanine nucleotide exchange factor 3 (EPAC1): primary screen | Potency, µM (series often up to 115 µM), for the others: at the top dose activity change, negative = inhibition, most hits filed as inhibitors | actives 0.14% (n = 360,000) | EPAC1 GEF assay, Rap1b-BODIPY-GDP exchange fluorescence | Rap guanine nucleotide exchange factor 3 (Homo sapiens), O95398;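 also: plate controls were vehicle for no effect and positive control for full effect; nearly all actives have a fitted effect of over 50% in size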
USP1-UAF1 inh: Inhibitors of USP1/UAF1: Primary Screen; Ubiquitin carboxyl-terminal hydrolase 1 (Homo sapiens), O94782; recombinant USP1/UAF1, Ub-Rhodamine cleavage fluorescence; Potency, µM (top dose mostly 57.1 µM), without a hit: at the highest dose activity change, negative = inhibition, usual class: inhibitors; actives 0.23% (n = 390,000); also: % is scaled to controls: 0 for no effect and ±100 for the full control effect; nearly all actives have a fitted effect of over 60% in size
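High-throughput fluorogenic screen: 1nM USP1/UAF1 complex, Ub-Rho substrate 150nM final, 50mM HEPES pH 7.8 with 0.5mM EDTA, 0.1 mg/ml BSA, 1mM TCEP and 0.01% Tween-20.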
Numbers without * were called inactive; ? = inconclusive; . = no result given; ! = not active in a repeat; [ ] = dose if it differs, or a comment. This is a sample that favours compounds with a hit; in the whole collection about 1.2% have one here. Calls follow the shape of the dose curve; as a rule, active = well fitted curve in the direction sought with a large enough effect; inconclusive = small, poorly fitted or top-dose-only effect, or another doubt; inactive = no such curve, though single readings can be large; an effect the other way counts as inactive or inconclusive. Potency is read from the fitted curve at half-maximal effect.

SMILES	EPAC1 ag	EPAC2 ag	EPAC2 antag	VDR inh	EPAC1 antagonist	USP1-UAF1 inh
COc1ccc(-c2nnn(CC(=O)N(CC(=O)NC3CCCC3)c3ccccc3)n2)cc1OC	9.0%	-0.7%	0.0%	79.4µM*	-3.5%	8.0%
O=c1[nH]nc(CNc2ccc(OC(F)(F)F)cc2)c2ccccc12	-9.5%	10.4%	-16.5%	-7.5%	-19.0%	-20.0%
COc1ccc(C(CCN2CCOCC2)c2c(O)cc(OC)cc2OC)cc1 (stereo unspecified)	0.9%	1.1%	3.5%	-18.9%	-10.1%	-23.1%
O=C(O)/C=C/c1cn(Cc2ccccc2)nc1-c1ccccc1	-3.4%	7.7%	0.5%	0.5%	-16.8%	1.7%
O=C(COc1cccc(Oc2ccccc2)c1)Nc1ccc(SC(F)F)cc1	15.3%	19.3%	-4.7%	6.2%	0.0%	5.6%
COc1ccc(C2N(c3ccc(Cl)cc3)N=C(C(C)=O)N(C)N2C(C)=O)cc1 (stereo unspecified)	5.3%	12.7%	20µM*	-14.4%	6.3%	-9.3%
CC1(OC(=O)c2ccc(Cl)nc2)C(=O)C=C2C=C(c3ccc(C#N)cc3)OC=C2C1=O (stereo unspecified)	.	.	.	89.1µM*!	.	.
CC(=O)NCCNC(=O)c1ccc2c(=O)n(CCc3ccccc3)c(=O)[nH]c2c1	.	.	.	?	.	-16.4%
CC(C)(C)OC(=O)N1CCCC1C(=O)NC1COC2CC(n3cc(F)c(=O)[nH]c3=O)OC12 (stereo unspecified)	.	.	.	-13.7%	.	.
Cc1coc2c1c(C)cc1oc(=O)c(CC(=O)NCc3ccc(Cl)cc3)c(C)c12	.	.	.	-1.0%	.	-12.8%
CCCCCCN1C=CC=C/C1=C/C=C(C#N)C#N	-550.7%	-655.5%	215.9%	-21.5%	89.1µM*	?
CCc1cccc(NC(=O)C2CCCN2S(=O)(=O)c2ccc3nc(-c4ccccc4)[nH]c3c2)c1 (stereo unspecified)	.	.	.	2.2%	.	-1.9%
COc1ccc2c(c1)CC/C(=C\C=C\c1ccccc1OC)C2=O	-3.5%	-3.0%	9.5%	5.5%	3.6%	?
COC(=O)C1=C[C@@H](C(=O)OC)C2C3=C(C(=O)[C@@]2(C)NC(=O)c2ccccc2)[C@H](C)n2c(=O)n(-c4ccccc4)c(=O)n2[C@@H]3C1 (stereo partly specified)	.	.	.	-18.2%	.	.
CCC(=C(c1ccc(OC)cc1)c1ccc(OC)cc1)c1cn(CC(O)CN(CCO)CCO)c2ccccc12 (stereo unspecified)	2.2%	3.0%	14.1µM*	4.5%	-5.9%	-21.0%
CCOC(=O)C1=C(C)N=C2c3ccccc3C(=O)C2C1c1ccc(Cl)cc1 (stereo unspecified)	25.6%	3.6%	-9.7%	-11.0%	-10.6%	-17.5%
O=S(=O)(Nc1ccccc1F)c1cccc(NC(=S)NCCN2CCOCC2)c1	12.0%	0.0%	-18.0%	35.5µM*	4.4%	-28.6%
CCc1ccc([C@@H]2CC=C(C(=O)O)[C@H](c3ccc(C(C)(C)C)cc3)N2S(=O)(=O)c2ccc(C)cc2)cc1	-32.8%	-14.9%	56.2µM*	-24.1%	44.7µM*	?
CC(=O)Nc1ccc(NC(=O)C2CCC(N3C(=O)C4C5C=CC(C6CC56)C4C3=O)CC2)cc1 (stereo unspecified)	-8.0%	1.4%	1.2%	20µM*	-21.1%	-19.5%
c1csc(CNc2ccnc(-c3ccoc3)n2)c1	.	.	.	22.4µM*	.	.
COc1cc(O)c(NC(C)=O)c2nonc12	2.9%	18.9%	-0.6%	-81.4%	2.9%	?
Cc1cc(C)c2nc(C)cc(Nc3ccc(C(=O)NCCO)cc3)c2c1	-10.4%	6.2%	20µM*	-13.8%	-2.1%	-20.9%
S=C(NCCCc1cnc[nH]1)NCCCN(CCc1ccc(Cl)cc1)c1ccc(Br)cn1	.	.	.	-8.1%	.	.
O=[N+]([O-])c1cccc(-c2nc3ccc([N+](=O)[O-])cc3[nH]2)c1	2.9%	3.3%	-9.1%	31.6µM*	-27.9%	-16.2%
CCC(=O)Nc1sc2c(c1C(=O)Nc1ccc(Br)cc1)CCCCC2	.	.	.	14.1µM*	.	-9.1%
SMILES	EPAC1 ag	EPAC2 ag	EPAC2 antag	VDR inh	EPAC1 antagonist	USP1-UAF1 inh
CCCC(O)(CCC)C(=O)NN1CCCCC1	1.8%	-5.1%	2.3%	79.4µM*	-1.2%	-9.6%
C[C@H]([C@H](C)N1CC(=O)NC(=O)C1)N1CC(=O)NC(=O)C1	.	.	.	44.7µM*	.	.
COc1ccc(-c2ccc(C3C4C=CCCC4(C)C(=O)N3Cc3ccccc3)c(F)c2)cc1 (stereo unspecified)	.	.	.	-23.9%	.	.
C=C(C(=O)C(C)(C)O)C(O)c1ccc([N+](=O)[O-])cc1 (stereo unspecified)	.	.	.	-0.1%	.	.
N#Cc1c(SCC(=O)Nc2ccc(C(F)(F)F)cc2)sc2c(O)cc(=O)[nH]c12	-0.1%	13.4%	0.6%	-0.9%	0.9%	-12.0%
Cc1ccc(-n2cccc2/C=C2/C(=N)N3C(=NC2=O)SN=C3S(C)(=O)=O)cc1	4.2%	-6.7%	-17.7%	-28.8%	?	-11.6%
CN(C(=O)COC(=O)c1ccc([N+](=O)[O-])cc1)c1ccccc1	1.3%	9.4%	-7.2%	-21.6%	10.3%	-11.5%

Screening results as filed in PubChem.
